Bst PK mod: alters activity of Bacillus stearothermophilus pyruvate kinase. AID 361. Potency, µM. 1.2% of 51,000 active. purified pyruvate kinase, luminescence ATP production; ribose 5-phosphate activator present at AC10; in the data active = potency below about 11 µM; inconclusive = mostly about 12 µM to 25 µM;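 the screen sought inhibitors and activators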;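 also: scaled between full activation by ribose 5 phosphate and full inhibition by luteolin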
Pol III holo inh: blocks replication by bacterial DNA polymerase III holoenzyme. reconstituted DNA polymerase III holoenzyme replication, biochemical. Potency, µM (series often up to 57.1 µM), inactives show at the top dose activity change, negative = inhibition. 0.25% of 71,000 active. AID 603
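Reconstituted *E. coli* holoenzyme (0.35 nM Pol III, 1 nM beta, 154 nM SSB, 2 nM primase) was preincubated with compound for 15 min at RT. Synthesis on 1.4 nM ssM13Gori ran 35 min, then was stopped with PicoGreen/EDTA and read as dsDNA fluorescence.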
Tau filament bind: binders of human tau filaments. AID 596. 2% of 71,000 active. recombinant tau filaments, thioflavin S fluorescence, 15 h; filaments grown with octadecylsulfate alongside compound. Potency, µM (top dose mostly 57.1 µM), inactives show at the highest dose activity change, negative = inhibition;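 also: actives lower thioflavin S fluorescence by blocking filaments or displacing dye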
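Recombinant tau protein (human, 1 uM final) plus 30 uM ODS in HEPES pH 7.4 with NaCl, DTT and thioflavine S. Compound present from the start; fluorescence at 510 nm after 15 h, 37 C.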
FLuc inh: firefly luciferase inhibition. 2.2% of 72,000 active. purified firefly luciferase, luminescence, 8 min. P08659. Potency, µM (top dose mostly 57.1 µM), without a hit: at the highest dose activity change, negative = inhibition, usual class: inhibitors. AID 411; also: nearly all actives have a fitted effect of over 40% in size
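Firefly luciferase (PKLight detection mix) with 10 uM ATP in pH 7.2 imidazole buffer (KCl, MgCl2, Tween 20, BSA). Compounds tested across a concentration series (qHTS). Luminescence read after 8 min at ambient temperature.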
ERK AVP block: vasopressin-driven ERK pathway inhibition; 0.99% of 72,000 active; HEK293-V1b, vasopressin-stimulated pERK AlphaScreen; Potency, µM (top dose mostly 57.5 µM), for the others: at the highest dose activity, negative = inhibition, hits mostly inhibitors; also: nearly all actives have a fitted effect of over 55% in size
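HEK293 cells stably expressing V1b receptor, seeded overnight in 1% FBS, were treated with compounds for 30 min at 37C, then stimulated 5 min with 25 nM vasopressin; phospho-ERK read by AlphaScreen SureFire after lysis.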
15-hLO inh: 15-hLO (ALOX15) enzyme inhibition; P16050; purified 15hLO-1, xylenol orange hydroperoxide absorbance; Potency, µM (doses to about 57.1 µM), for inactives: top-dose activity change, negative = inhibition, actives largely listed as inhibitors; 1.4% of 74,000 active; AID 887; also: nearly all actives have a fitted effect of over 55% in size
Target sequence (P16050 whole entry, looked up): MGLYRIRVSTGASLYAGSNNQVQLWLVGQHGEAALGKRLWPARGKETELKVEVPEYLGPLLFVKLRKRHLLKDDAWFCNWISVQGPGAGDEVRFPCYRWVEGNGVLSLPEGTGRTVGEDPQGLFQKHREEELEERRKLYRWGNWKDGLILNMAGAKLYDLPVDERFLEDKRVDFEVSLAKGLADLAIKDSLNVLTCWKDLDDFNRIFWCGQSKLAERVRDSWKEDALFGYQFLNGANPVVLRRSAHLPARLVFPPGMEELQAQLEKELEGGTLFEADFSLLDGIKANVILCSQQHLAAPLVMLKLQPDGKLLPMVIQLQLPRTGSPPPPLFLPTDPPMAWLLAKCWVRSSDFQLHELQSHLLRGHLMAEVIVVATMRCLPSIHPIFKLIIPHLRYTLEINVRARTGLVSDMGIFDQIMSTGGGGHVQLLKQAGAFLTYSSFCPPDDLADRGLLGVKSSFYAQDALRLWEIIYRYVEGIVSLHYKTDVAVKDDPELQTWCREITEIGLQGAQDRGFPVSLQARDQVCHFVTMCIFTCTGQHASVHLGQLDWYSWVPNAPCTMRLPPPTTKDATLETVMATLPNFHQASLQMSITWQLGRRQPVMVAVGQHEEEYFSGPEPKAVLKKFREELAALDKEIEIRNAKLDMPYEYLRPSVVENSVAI
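Inhibition is scored from a chromogenic endpoint. After 15 min enzyme-compound contact, arachidonic acid (50 uM final) reacts 6 min with 40 nM 15hLO-1 at room temperature, then Fe-XO reagent is added for 30 min and absorbance ratio recorded.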
The depositor's hits bear a star; i = inactive; ? = inconclusive; . = not tested or not shown; [ ] = another dose, or the depositor's remark. Compounds with a hit are over-represented: about 6% of the library has one in this group of screens. Unless noted, calls follow the shape of the dose curve; as a rule, active = well fitted curve in the direction sought with a large enough effect; inconclusive = small, poorly fitted or top-dose-only effect, or another doubt; inactive = no such curve, though single readings can be large; an effect the other way counts as inactive or inconclusive. Unless noted, % is scaled to controls: 0 for no effect and ±100 for the full control effect; potency is read from the fitted curve at half-maximal effect.

SMILES | Bst PK mod | Pol III holo inh | Tau filament bind | FLuc inh | ERK AVP block | 15-hLO inh
O=C1CC2(CCCC2)CC(=O)N1CCNC[C@H]1COc2ccccc2O1 | . | -5% | 32µM* | -1% | 4% | -4%[25.6 µM]
O=C(NCc1ccco1)c1cc2ccccc2o1 | . | -7% | 8% | -3% | -1% | 20µM*
Cc1cc(C)c(NC(=O)c2cc3c(nc4sccn43)s2)c(C)c1 | >57 | -2% | -19% | -1% | 5% | -7%
CC1=c2c(oc3cc(O)c(Nc4c(C)cc(O)cc4O)c(C)c23)=CC(=O)C1=Nc1c(C)cc(O)cc1O | . | -8%[11.4 µM] | 1.6µM* | -28%[11.4 µM] | -9%[11.5 µM] | ?
c1ccc2c(c1)CCC[C@H]2C1=NCCN1 | . | -2% | 1% | 1% | 6% | -6%
CN(C(=O)c1ccccc1)c1nc2ccccc2s1 | 8.5* | 2% | 6% | 6.3µM* | -2% | -11%
C=CCOCC/C=C1/c2ccccc2C(OC)C1C (configuration not stated) | . | . | . | . | 0%[11.5 µM] | 3%[11.4 µM]
O=C1CCCC=C1[C@H](O)CCCCBr | . | . | . | 1%[11.4 µM] | 6%[11.5 µM] | 9%[11.4 µM]
Cc1cc(C(=O)CN2C(=O)c3ccccc3S2(=O)=O)c(C)n1-c1ccccc1 | ? | 5% | -8% | 7.9µM* | 1% | -5%
O=C(Nc1sc2c(c1C(=O)O)CCC2)c1cccs1 | >57 | -9% | 6% | -3% | 2% | 0%
Cc1ccc(-c2nc3ccccc3c(=O)n2CCN2CCOCC2)cc1 | >57 | 4% | 6% | 2% | 2% | 3%
COc1cc2c(cc1OC)-c1cc(NC3CCCCCC3)nc(=O)n1CC2 | >57 | -10% | 14% | 0% | ? | 6%
O=C(COc1cccc2cccnc12)Nc1nccs1 | >57 | 3% | -3% | 16µM* | -5% | 13%
CC(C)=CCc1c2c(c3occ(-c4ccc(O)c(O)c4)c(=O)c3c1O)C=CC(C)(C)O2 | . | -18%[11.4 µM] | 3.2µM* | 2%[11.4 µM] | ? | 4µM*
O=C(NCc1ccco1)c1cc2nc(C3CC3)cc(C(F)(F)F)n2n1 | >57 | -4% | -8% | 0% | ? | 1%
C[C@@H]1C[C@H](OC(=O)[C@@H](O)c2ccccc2)CC(C)(C)N1C | . | -8%[25.6 µM] | -19%[25.6 µM] | 5%[25.5 µM] | -3%[25.7 µM] | 11%[25.6 µM]
CO[C@]12C(COC(N)=O)C3=C(C(=O)C(C)=C(N)C3=O)N1CC1NC12 (some centres not stated) | . | . | . | . | -5% | 3%
O=C(O)c1cc(S(=O)(=O)Nc2cccc(Cl)c2)ccc1O | . | . | . | . | . | -6%
Cc1nn(C)cc1CNC(=O)c1cnn2c(C(F)F)cc(C3CC3)nc12 | >57 | -6% | -20% | -2% | 7.9µM* | -8%
Nc1nnc(SCc2cccc(C(F)(F)F)c2)s1 | . | -7%[11.4 µM] | -12%[11.4 µM] | -2% | -7% | -7%[11.4 µM]
CSc1nc(N)c2ncn([C@@H]3O[C@@H](COP(=O)(O)OP(=O)(O)O)[C@@H](O)[C@H]3O)c2n1 | . | -2% | 3% | 1% | -7% | 4%
O=S(=O)(c1ccccc1)N1CCC2(CCCN(Cc3ccncc3)C2)CC1 | . | 0% | -5% | 1%[11.4 µM] | -3% | -1%
CCC(=O)N1CCN(c2ccc(NC(=O)c3cc4ccccc4o3)cc2Cl)CC1 | >57 | -2% | 73% | -8% | 32µM* | -17%
NC(=O)c1c(NC(=O)c2cccs2)sc2c1CCCCCC2 | . | 2% | i | 7.9µM* | ? | ?
C=CC[C@@H]1C=C[C@@H](O/N=C\C[C@@H]2C=C[C@H](OC(C)=O)[C@H](COC(C)=O)O2)[C@@H](CO)O1 | . | . | . | 1%[11.4 µM] | 4%[11.5 µM] | 10%[11.4 µM]
SMILES | Bst PK mod | Pol III holo inh | Tau filament bind | FLuc inh | ERK AVP block | 15-hLO inh
COc1ccc2c(c1)c1nnc(SC)nc1n2C | >57 | -5% | -16% | 0% | -13% | 10%
CCOCC(=O)Nc1nc2ccc(C)cc2s1 | . | -7% | -20% | 25µM* | 35% | -10%
C[C@@](N)(/C=C\c1ccccc1)C(=O)O | . | -6%[11.4 µM] | 2%[11.4 µM] | 1%[11.4 µM] | -10%[11.5 µM] | 8%[11.4 µM]
C=CCSc1nc2c(N)ncnc2n1[C@@H]1O[C@H](CO)[C@@H](O)[C@@H]1O | . | -5%[11.4 µM] | 4%[11.4 µM] | 4%[11.4 µM] | 17%[11.5 µM] | 5%[11.4 µM]
O=C(c1csnn1)N1CCC2(CCCN(c3ccccn3)C2)CC1 | . | 3% | 0% | 1%[11.4 µM] | -18% | -3%
COc1ccc(-c2nc3cnc(N(C)C)nc3n(CCc3ccccc3)c2=O)cc1 | . | 3% | -6% | 1%[11.4 µM] | 13% | -7%
O=C(Nc1nc(-c2ccc(S(=O)(=O)N3CCCC3)cc2)cs1)c1cccs1 | >57 | -4% | 84% | -1% | 16µM* | -14%
COc1ccc(Oc2ncc3ncc(=O)n(C4CC4)c3n2)cc1 | . | -9% | -4% | 0%[11.4 µM] | -19% | 6%
Cn1c(=O)n(CCc2ccccc2)c(=O)c2c1nc1n2CCCN1CCc1ccccc1 | >57 | 1% | -24% | -1% | 13µM* | -29%
O=C(Nc1ccc(N2CCOCC2)c(Cl)c1)c1ncn[nH]1 | . | 1% | -11% | 20µM* | -3% | 1%
CCc1ccc(C(=O)COC(=O)CNC(=O)c2ccco2)cc1 | . | -5%[11.4 µM] | -10%[11.4 µM] | -6% | -1% | ?
CC(=O)OC/C=C(\C)CC/C=C(\C)CC/C=C(\C)CC/C=C(\C)CC/C=C(\C)CC/C=C(\C)CC/C=C(\C)CC/C=C(\C)CCC=C(C)C | . | . | . | . | 0% | -5%
NC(=O)c1ccccc1NS(=O)(=O)Cc1ccc(Cl)cc1 | >57 | -7% | 6% | -2% | -2% | 7%
O=c1cc(-c2ccc(O)c(O)c2)oc2ccccc12 | . | . | . | . | 7.9µM* | 1.6µM*
COc1cccc(C(=O)Cn2c(N3CCCCC3)nc3c2c(=O)n(C)c(=O)n3C)c1 | >57 | 5% | -3% | -3% | ? | -1%
O=C(c1cccs1)N1CCn2c1nc1ccccc12 | i | 0% | 0% | 16µM* | 1% | 7%
Cc1ccccc1N1C(=O)C(Cl)=C(N2CCCCCC2)C1=O | . | -2% | 13µM* | 4% | 55% | 10µM*
O=C(O)CSc1ccc(N=C=S)cc1 | . | -11%[11.4 µM] | 1%[11.4 µM] | 2%[11.4 µM] | 0%[11.5 µM] | 3%[11.4 µM]
CC(C)[C@@H]1C(=O)N(S(C)(=O)=O)[C@H]2CCN(C(=O)/C=C\CN3CCCCC3)[C@@H]12 | . | -5% | ? | ? | -11% | -6%[25.6 µM]
CC(=O)OC/C=C(\C)CCC=C(C)C | . | -4% | 10% | . | -6% | ?
